FLuc modulator – firefly luciferase modulation, counter-screen for miR-21 project | P08659 | purified FLuc, Km substrates, luminescence inhibition | Potency, µM (top dose mostly 57.5 µM), for the others: at the highest dose activity change, negative = inhibition, usual class: inhibitors | 360,000 tested, 6.9% active | AID 588342;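 note: plate controls were vehicle for no effect and reference inhibitor for full effect; nearly all actives have a fitted effect of over 55% in size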
Target sequence (P08659 whole entry, looked up): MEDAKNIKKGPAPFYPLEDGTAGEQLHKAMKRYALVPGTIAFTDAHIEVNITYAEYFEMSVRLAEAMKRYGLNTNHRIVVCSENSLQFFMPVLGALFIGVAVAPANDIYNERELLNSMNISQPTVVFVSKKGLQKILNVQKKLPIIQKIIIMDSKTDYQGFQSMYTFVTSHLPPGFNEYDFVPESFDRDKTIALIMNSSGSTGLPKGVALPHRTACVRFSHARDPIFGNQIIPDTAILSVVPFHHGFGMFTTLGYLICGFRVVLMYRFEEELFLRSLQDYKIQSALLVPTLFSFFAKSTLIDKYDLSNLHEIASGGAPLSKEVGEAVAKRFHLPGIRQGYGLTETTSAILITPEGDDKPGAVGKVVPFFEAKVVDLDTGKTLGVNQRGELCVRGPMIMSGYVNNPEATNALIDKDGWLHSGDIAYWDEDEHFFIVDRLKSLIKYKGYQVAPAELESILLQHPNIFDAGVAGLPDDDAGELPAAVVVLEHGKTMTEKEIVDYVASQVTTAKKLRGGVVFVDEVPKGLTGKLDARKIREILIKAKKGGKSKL
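Purified P. pyralis luciferase, 10 nM final, with Km-level 10 uM D-luciferin and 10 uM ATP in 50 mM Tris acetate pH 7.5, 10 mM Mg acetate, 0.01% Tween-20, 0.05% BSA; 6-point qHTS titration about 60 µM downward; luminescence read.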
SMN2 splice up – SMN2 splice variant enhancement. HEK293 SMN2-luciferase splicing reporter, luminescence, 30-36 h. 210,000 tested, 2.8% active. Potency, µM (highest dose often 46.1 µM), for the others: at the top dose activity change, positive = activation, actives largely listed as activators. AID 1458; note: % of control where 0% means no effect; nearly all actives have a fitted effect of over 55% in size
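HEK293 cells carry an SMN2 minigene-luciferase reporter in which exon 7 inclusion puts luciferase in frame. Cells were seeded at 2000 cells/well, attached for 10-12 hours, then exposed to compounds for 30-36 hours at 37C before ONE-Glo luminescence.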
Rab9 promoter act – activates the Rab9 promoter; Huh7 Rab9 promoter-luciferase reporter, luminescence, 24 h; Potency, µM (series often up to 9.22 µM), without a hit: at the highest dose activation, negative = inhibition, usual class: activators; 320,000 tested, 2.8% active; note: % of control where 0% means no effect; nearly all actives have a fitted effect of over 60% in size
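Stable Rab9-luc Huh7, 1500 cells/well, 2 h settle; cmpd in DMSO, 24 h, 37 °C/5% CO2; luciferase reagent 10 min RT; luminescence.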
ELG1 genotox – inducers of genotoxicity in HEK293T ELG1-luciferase cells; HEK293T ELG1-luciferase reporter, luminescence, 16 h; Potency, µM (doses to about 46 µM), for the others: top-dose activity change, positive = activation, actives largely listed as activators; 330,000 tested, 1.3% active; note: % of control where 0% means no effect; nearly all actives have a fitted effect of over 60% in size
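DMSO vehicle served as control against compound-treated ELG1-luciferase HEK293T cells; exposure lasted 16 hr at 37 °C and 5% CO2, followed by ONE-Glo luminescence detection after 30 min.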
NPC1 prom act – NPC1 promoter activation; 320,000 tested, 2.4% active; AID 485313; Huh7 NPC1 promoter luciferase reporter, 24 h; Potency, µM (doses to about 9.22 µM), for the others: at the top dose activation, hits mostly activators; note: % of control where 0% means no effect; nearly all actives have a fitted effect of over 60% in size
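Luciferase expression driven by the NPC1 promoter was measured in stably transfected Huh7 cells after a 24 h compound incubation, using a luciferase reagent and a luminescence read.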
* hit, by the source's call; [ ] = dose if it differs, or a comment. Rows were chosen to be rich in hits. Some 7.4% of all compounds tested hit in one or more screens of this group. Calls come from the whole dose curve; as a rule, active = well fitted curve in the direction sought with a large enough effect; inconclusive = small, poorly fitted or top-dose-only effect, or another doubt; inactive = no such curve, though single readings can be large; an effect the other way counts as inactive or inconclusive. Potency is the fitted concentration of half-maximal effect.

For CCCCn1nc(NC(=O)c2cccs2)c2cc3cc(OC)ccc3nc21 the results were FLuc modulator 19µM*, SMN2 splice up 9%, Rab9 promoter act -6%, ELG1 genotox 0% and NPC1 prom act -1%.
CCOc1cccc2cc(C(=O)NC(C)c3ccccc3)c(=N)oc12 (stereo not given) was read as FLuc modulator 1%, Rab9 promoter act 3%, ELG1 genotox -2% and NPC1 prom act 0%.
Screening Cc1ccc(-c2cc(-c3ccc(C)cc3O)[nH]n2)cc1 returned FLuc modulator 2.4µM*, Rab9 promoter act 0.89µM*, ELG1 genotox inconclusive and NPC1 prom act 0.71µM*.
For CC1(C)CC(=O)C(C=Nc2ccc(Cl)cn2)=C(O)C1 the results were FLuc modulator inconclusive, SMN2 splice up -12%, Rab9 promoter act 0%, ELG1 genotox 2% and NPC1 prom act -4%.
N/C(=N\OC(=O)C12CC3CC(CC(C3)C1)C2)c1ccncc1 was read as FLuc modulator 19µM*, Rab9 promoter act -1%, ELG1 genotox 8% and NPC1 prom act -3%.
For CCC(C)c1ccc(NC(=O)C2CCCN(c3ncccn3)C2)cc1 (stereo not given) the results were FLuc modulator 15µM*, SMN2 splice up 8%, Rab9 promoter act 1%, ELG1 genotox -1% and NPC1 prom act 4%.
CCN(C(=O)COC(=O)/C(C#N)=C/c1ccc(N(C)C)cc1)C1CCS(=O)(=O)C1 (stereo not given) was read as ELG1 genotox 13%.
`COc1ccccc1N1CCN(C(=O)c2ccc3[nH]c(C)c(C)c3c2)CC1` gave FLuc modulator 2%, Rab9 promoter act -25%, ELG1 genotox inconclusive and NPC1 prom act -29%.
For COCCN(C(=O)CCC(=O)Nc1nccs1)C(C(=O)NCCC(C)C)c1ccc(OC)cc1 (stereo not given) the results were FLuc modulator 1%, Rab9 promoter act 0%, ELG1 genotox -2% and NPC1 prom act -2%.
CCOc1ccc(S(=O)(=O)NCCC(=O)NCc2ccc(OC)c(OC)c2)cc1 was read as FLuc modulator -1%, Rab9 promoter act 0%, ELG1 genotox -1% and NPC1 prom act -2%.
`O=C(CSc1nnc(NC(=O)c2cccc(F)c2)s1)NC1CCCC1` gave FLuc modulator 6µM*, Rab9 promoter act 18%, ELG1 genotox 16% and NPC1 prom act 17%.
C=CCc1ccc(OCCCCOc2ccc(C(=O)O)cc2)c(OC)c1 was read as FLuc modulator 13µM*, SMN2 splice up 18%, Rab9 promoter act 2%, ELG1 genotox 0% and NPC1 prom act -4%.
`CCCCCCCC[N+](CCCCCCCC)(CCCCCCCC)CCCCCCCC` gave SMN2 splice up -62%.
For COC(=O)c1cc(CNC(=O)c2sccc2-c2ccccc2)ccc1OC the results were FLuc modulator 1%, Rab9 promoter act -3%, ELG1 genotox -15% and NPC1 prom act 2%.
COc1ccc(C)c2sc(=NC(=O)c3ccccc3)n(C)c12 was read as FLuc modulator 2.1µM*, SMN2 splice up 11µM*, Rab9 promoter act 2.8µM*, ELG1 genotox 6.5µM* and NPC1 prom act inconclusive.
`C/C(=N\Nc1nc(C(C)(C)C)cs1)c1ccc(O)cc1` gave FLuc modulator 21µM*, Rab9 promoter act inconclusive, ELG1 genotox inconclusive and NPC1 prom act inconclusive.
Cc1ccc(Cl)cc1NC(=O)c1cc(-c2ccc3c(c2)OCCO3)on1 was read as FLuc modulator 1.3µM*.
For COc1cc(C(=O)Nc2cccc(NC(=O)c3cccs3)c2)cc(OC)c1OC the results were FLuc modulator 24µM*, Rab9 promoter act -2%, ELG1 genotox -3% and NPC1 prom act -7%.
`Cc1ccc(CN2CCCn3nc(C(=O)NCc4ccc(N(C)C)cc4)cc3C2=O)cc1` gave FLuc modulator -1%.
For CCOC(=O)c1c(NC(=O)CCCOc2ccc(C)cc2)sc2c1CCC(C)C2 (stereo not given) the results were FLuc modulator 0% and SMN2 splice up 7%.
For O=c1cc(-c2ccccc2)oc2c(O)c(O)ccc12 the results were SMN2 splice up -71%.
Cc1cc(C)nc(Nc2nc3ccccc3[nH]2)n1 was read as FLuc modulator inconclusive, SMN2 splice up 13µM*, Rab9 promoter act inconclusive, ELG1 genotox inconclusive and NPC1 prom act inconclusive.
Screening Oc1ccc(-c2cn3ccccc3n2)cc1 returned FLuc modulator 5.4µM*, Rab9 promoter act 2.8µM*, ELG1 genotox inconclusive and NPC1 prom act 2.2µM*.
For NC(=O)c1ccccc1NC(=O)CCCc1ccccc1 the results were FLuc modulator inconclusive, Rab9 promoter act 20%, ELG1 genotox 3% and NPC1 prom act 21%.
`COc1ccc(NC(=O)N2CCC3(CC2)CCN(S(C)(=O)=O)CC3)cc1` gave SMN2 splice up 4%.
S=C(Nc1ccc(Oc2ccccc2)cc1)N(CCCN1CCOCC1)Cc1ccccn1 was read as FLuc modulator -7%, SMN2 splice up 3%, Rab9 promoter act -5%, ELG1 genotox -5% and NPC1 prom act -4%.
Screening c1ccc(CSc2ccc(-c3cccs3)nn2)cc1 returned FLuc modulator 1.9µM*, SMN2 splice up 16µM*, Rab9 promoter act 2.8µM*, ELG1 genotox inconclusive and NPC1 prom act 3.2µM*.
COc1cc(OC)c(C(=O)NCC(c2cccs2)N(C)C)cc1OC (stereo not given) was read as FLuc modulator -14%, SMN2 splice up 9%, Rab9 promoter act -10%, ELG1 genotox 6% and NPC1 prom act -1%.
COc1ccc(/C=N/NC(=O)c2cc3c(ccc4ccccc43)o2)cc1OC was read as FLuc modulator 11µM*, Rab9 promoter act -3%, ELG1 genotox -4% and NPC1 prom act -3%.

Screening data from PubChem.
